# PubChem BioAssay AID1468 (National Center for Advancing Translational Sciences (NCATS), 2008)
# Among all 280,000 compounds or so, about 1,100 (0.39%) were called active. A call without a number means that no potency is given here. Inconclusive results (about 7%) are left out. Calls come from the whole dose curve; as a rule, active = well fitted inhibition curve with a large enough effect; inconclusive = small, poorly fitted or top-dose-only effect, or effect the other way; inactive = flat fitted curve, though single readings scatter. The sample as a whole holds a higher share of actives than the screen did.
# Molecular target: Microtubule-associated protein tau (Homo sapiens) (UniProt P10636)
# Sequence (P10636 561-689 P618L limits assumed): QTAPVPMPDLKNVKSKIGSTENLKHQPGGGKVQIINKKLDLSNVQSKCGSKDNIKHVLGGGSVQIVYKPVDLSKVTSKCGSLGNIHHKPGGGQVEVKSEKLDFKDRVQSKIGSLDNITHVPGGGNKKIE
# Assay: qHTS for Inhibitors of Tau Fibril Formation, Fluorescence Polarization; note: nearly all actives have a fitted effect of over 55% in size
# Conditions: K18 P301L tau heparin fibrillization, Alexa594 FP, 6 h; series mostly up to 57.7 µM
# Description: NIH Molecular Libraries Probe Production Network [MLPCN]
# NIH Chemical Genomics Center [NCGC]
# Assay Provider: Carlo Ballatore, University of Pennsylvania
# The microtubule-associated protein tau is an abundant protein in the axons of neurons that stabilizes microtubules. With its ability to modulate microtubule dynamics, tau contributes directly or indirectly, to key structural and regulatory cellular functions. Particularly important is the influence tau exerts on axonal transport, which allows signaling molecules, trophic factors and other essential cellular constituents to travel along the axons. Under pathological conditions, tau becomes sequestered into insoluble aggregates called neurofibrillary tangles. This phenomenon is believed to have pathological consequences by promoting axonal transport deficits that ultimately lead to synaptic dysfunction and neuronal loss. To identify inhibitors of tau aggregation, a heparin-induced tau fibril formation assay was used that employed a recombinantly expressed fragment of tau, K18 (Q242-E372), bearing a P301L mutation (Gustke et al. 1994; Hong et al. 1998).
# Gustke, N., B. Trinczek, et al. (1994). "Domains of tau protein and interactions with microtubules." Biochemistry 33(32): 9511-22.
# Hong, M., V. Zhukareva, et al. (1998).
# Li, W. and V. M. Lee (2006). "Characterization of two VQIXXK motifs for tau fibrillization in vitro." Biochemistry 45(51): 15692-701.
# von Bergen, M., S. Barghorn, et al. (2001). "Mutations of tau protein in frontotemporal dementia promote aggregation of paired helical filaments by enhancing local beta-structure." J Biol Chem 276(51): 48165-74.
# NCGC Assay Protocol Summary:
# For screening, 2 uL/well human K18 P301L (15 uM unlabeled and 0.24 uM Alexa 594-labeled tau final concentrations) in reagent buffer (100 mM sodium acetate pH 7) was dispensed into black solid 1536-well plates (Grenier) using a solenoid-based dispenser. Following transfer of 23 nL compound or DMSO vehicle by a pin tool, 2 uL/well heparin (20 uM final concentration) in reagent buffer was added and the plate centrifuged 15 s at 1000 RPM. Plates were incubated 6 hr at 37 C and then 1 uL/well ThT (30 uM final concentration) was added. After a 1 hr ambient incubation, the plates were read by an Envision (Perkin Elmer) to monitor Alexa 594 FP (555 nm excitation and 632 nm emission).
# Keywords: NIH Roadmap, MLPCN, MLI, MLSMR, NCGC, qHTS, tau, tauopathies, Alzheimer's disease, fibril, neurodegeneration, aggregation
# Potency is the fitted concentration of half-maximal effect.
row,SMILES,Potency
1,CN(C)[C@@H]1C(=O)C(C(N)=O)=C(O)[C@@]2(O)C(=O)C3=C(O)c4c(O)cccc4[C@@](C)(O)C3CC12 (stereo not given in full),inactive
2,c1ccc2sc(SNC3CCCCC3)nc2c1,inactive
3,CO[C@@H]1C[C@@H](C[C@H]2CC[C@H](C)[C@@H]([C@@H](C)C(=O)O)O2)O[C@]2(O[C@](C)([C@H]3CC[C@@](C)(C4OC([C@H]5O[C@@](O)(CO)[C@H](C)C[C@@H]5C)C[C@@H]4C)O3)C[C@H]2C)[C@@H]1C (stereo not given in full),inactive
4,CCCN(C/C=C/I)C1CCc2ccc(O)cc2C1 (stereo not given),inactive
5,CC[N+](C)(CC)CCC[n+]1c(-c2ccccc2)c2cc(N)ccc2c2ccc(N)cc21,6.31 µM (active)
